# Data published in PubChem BioAssay AID912 (National Center for Advancing Translational Sciences (NCATS), 2007).
# The whole screen tested about 70,000 compounds, of which about 470 (0.67%) were called active. Where a call stands in place of a potency, no number is given. Roughly 18% stayed inconclusive and do not appear here. The sample holds actives, similar compounds and a random draw of the others, so the mix is not that of the screen. Calls come from the whole dose curve.
# Test: qHTS Assay for Anthrax Lethal Toxin Internalization; note: nearly all actives have a fitted effect of over 50% in size
# Details: Cells, FRET ratio (460/530); series mostly up to 40 µM
# Potency is the fitted concentration of half-maximal effect.
Structure (SMILES),"activity change, negative = inhibition",Potency
CN=C1SC(C(=O)O)CC(=O)N1C (stereo unspecified),inactive,
O=S(=O)(O)c1ccc(O)c2ncccc12.O=S(=O)(O)c1ccc(O)c2ncccc12.[Zn],-0.63% [at 8 µM] (inactive),
Cc1ccccc1N1CCN(S(=O)(=O)C[C@@]23CC[C@H](C[C@H]2NC(=O)[C@@H](N)CCS(C)(=O)=O)C3(C)C)CC1,inactive,
CCOC(=O)c1nc(N)sc1C(=O)OCC,inactive,
CO[C@H]1COC(=O)CCC[C@@H](C)[C@H](OC)COC(=O)[C@@H](C)NC(=O)C/C=C\[C@@H]1C,-7.25% [at 8 µM] (inactive),
Cc1ccnc(N2CCC(C(=O)NC3CCCCCC3)CC2)n1,inactive,
C=C(C)C1CC=C(C)C(O)C1 (stereo unspecified),inactive,
c1ccc2c(c1)[I+]c1ccccc1-2,,15.8 µM (active)
CCOC(=O)c1sc(NC(=O)C(CC)Sc2nccn2C)nc1C (stereo unspecified),inactive,
CCOC(=O)c1[nH]c2ccc(OC)cc2c1NC(=O)N1CCOCC1,inactive,
CN(C)CCCn1c2ccccc2c2cnccc21,-25.7% [at 8 µM] (inactive),
C[C@@H]1/C=C\CC(=O)OC[C@H]2O[C@@H](C=C[C@@H]2O)[C@H](C)/C=C\CC(=O)OC[C@H]2O[C@H]1C=C[C@@H]2O,0.461% [at 0.32 µM] (inactive),
O=NO,inactive,
CC(C)(O)/C=C\C(=O)[C@](C)(O)[C@H]1[C@H](O)C[C@]2(C)[C@@H]3CC=C4[C@@H](C=C(O)C(=O)C4(C)C)[C@]3(C)C(=O)C[C@@]12C,,0.0316 µM (active)
C[C@H]1CC[C@H](C(=O)O)N[C@@H]1c1ccc(C#Cc2ccccc2)cc1,0.0911% [at 1.6 µM] (inactive),
CCOC(=O)[C@]1(C(/C=C/c2ccco2)NC(=O)OC)CCCC1=O (stereo partly specified),-10.5% [at 8 µM] (inactive),
COC(=O)[C@@]1(Cc2ccc(F)cc2)[C@H]2c3cc(C(=O)N4CCCC4)n(C[C@H](O)CO)c3C[C@H]2CN1C(=O)c1ccccc1,inactive,
CC(C)CC1(C(=O)NCc2ccccn2)C=CCN1C(=O)c1ccccc1 (stereo unspecified),inactive,
C/C=C1\C(=O)C[C@@H]2[C@@H]3CCC4=CC(=O)CC[C@@]4(C)[C@H]3CC[C@@]12C,inactive,
COc1ccc(N)c(C)c1,inactive,
COC(=O)[C@@H]1CC[C@H](C)[C@@H](c2ccc(C)cc2)N1C(=O)c1ccc(/C=N\OC[C@@H](O)COCc2ccco2)cc1,12.1% [at 8 µM] (inactive),

Structure (SMILES),"activity change, negative = inhibition",Potency
CO[C@H]1COC(=O)[C@@H](OCc2ccccc2)/C=C\[C@H](C)[C@@H](OC)COC(=O)[C@H](OCc2ccccc2)/C=C\[C@@H]1C,-4.42% [at 8 µM] (inactive),
C[C@@H](c1ccccc1)N1C(=O)[C@H]2[C@H]3[C@H](O)[C@H](O)C/C(=N/OC[C@@H](O)COCc4ccco4)[C@@H]3CC[C@@H]2C1=O,0.141% [at 8 µM] (inactive),
COC(=O)C(C(=O)OC)[C@@H]1CCCC(=O)C1,8.84% [at 8 µM] (inactive),
COC(=O)[C@@]1(Cc2ccc(F)cc2)[C@@H]2[C@@H](CC(=O)[C@H]2CC(=O)C(=O)N2CCCC2)CN1C(=O)c1ccccc1,inactive,
Cc1cccc(C(=O)O)c1,inactive,
N#CCCn1c(=O)c(-c2cc(F)cc(F)c2)nc2cnc(Oc3ccccc3)nc21,inactive,
CC1=C(C(=O)OCc2ccccc2)C(c2ccc(C(F)(F)F)cc2)NC(=O)N1CCCCCC(=O)O (stereo unspecified),inactive,
CCOC(=O)N/N=C1/C[C@@H](O)[C@@H](O)[C@@H]2[C@@H]3C(=O)N(CC)C(=O)[C@H]3CC[C@H]12,4.77% [at 8 µM] (inactive),
CC(=O)N1CCC2(CCCN(Cc3ccccc3)C2)CC1,inactive,
Cc1nc2cnc(N3CCNCC3)nc2n(CCc2ccccc2)c1=O,inactive,
Oc1cc2c(cc1O)CN(C(=S)NCCc1ccc(Cl)cc1)CCC2,,15.8 µM (active)
CC[C@]1(C)CC(=O)NC1=O,inactive,
CCCC[C@H]1C(=O)N(c2ccccc2)N(c2ccc(O)cc2)C1=O,-4.13% [at 3.58 µM] (inactive),
O=C1OCCC=C1[C@@H](O)CCc1ccccc1,-3.54% [at 1.6 µM] (inactive),
Cc1ccc(S(=O)(=O)NC(=O)NN2C[C@H]3CCC[C@@H]3C2)cc1,-1.11% [at 3.58 µM] (inactive),
CCCCCCN(C(=O)CCCCCN1C(=O)NC(c2ccc(C(F)(F)F)cc2)C(C(=O)OCc2ccccc2)=C1C)C(C(=O)NCCCC)c1ccc(OCC(=O)OC)c(C(=O)OC)c1 (stereo unspecified),inactive,
COc1cc([C@H]2c3cc4c(cc3[C@@H](O[C@@H]3O[C@H]5CO[C@@H](C)O[C@]5(O)C[C@H]3O)[C@@H]3COC(=O)[C@H]23)OCO4)cc(OC)c1O,inactive,
COc1ccc(NC(=O)C2CCCN(S(=O)(=O)c3cccc4cccnc34)C2)cc1 (stereo unspecified),,3.16 µM (active)
CCNCCCNCCCNCCCNCC,inactive,
Cc1ccc(Br)cc1,inactive,
